The supplement of paper PMC9694430
Several values for one entry are separate records, joined by “and”; a condition that tells them apart may be missing. Equal entries are not always repeated.

Experiments:
Assay in all cases: thermal shift delta Tm vs DMSO control; higher = stronger stabilization (binding)
Settings in all cases: 12.5 µM; protein concentration 2 µM
LOC_OS02G45750-cb003 = tested on: LOC_OS02G45750-cb003
Method in brief: (§1)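 Compounds dissolved in DMSO were added to purified rice kinase domain constructs, which had been expressed in E. coli, for differential scanning fluorimetry. Each well held 19.5 μl of 2 μM kinase in 100 mM potassium phosphate pH 7.5, 150 mM NaCl, 10% glycerol and 5 × SYPRO Orange. Fluorescence was followed from 25°C to 95°C at a rate of 0.05°C/s. Shifts in Boltzmann-fitted melting temperature are triplicate means relative to DMSO-only protein.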

LOC_OS02G54510-cb004 = tested on: LOC_OS02G54510-cb004
Method in brief: as §1

LOC_OS03G04050-cb001 = tested on: LOC_OS03G04050-cb001
Method in brief: as §1

LOC_OS03G12390-cb001 = tested on: LOC_OS03G12390-cb001
Method in brief: as §1

LOC_OS03G27990-cb004 = tested on: LOC_OS03G27990-cb004
Method in brief: as §1

LOC_OS03G50450-cb001 = tested on: LOC_OS03G50450-cb001
Method in brief: as §1

LOC_OS03G50810-cb003 = tested on: LOC_OS03G50810-cb003
Method in brief: as §1

LOC_OS04G35114-cb001 = tested on: LOC_OS04G35114-cb001
Method in brief: as §1

LOC_OS04G38480-cb003 = tested on: T1, LOC_OS04G38480-cb003
T1 sequence (whole entry): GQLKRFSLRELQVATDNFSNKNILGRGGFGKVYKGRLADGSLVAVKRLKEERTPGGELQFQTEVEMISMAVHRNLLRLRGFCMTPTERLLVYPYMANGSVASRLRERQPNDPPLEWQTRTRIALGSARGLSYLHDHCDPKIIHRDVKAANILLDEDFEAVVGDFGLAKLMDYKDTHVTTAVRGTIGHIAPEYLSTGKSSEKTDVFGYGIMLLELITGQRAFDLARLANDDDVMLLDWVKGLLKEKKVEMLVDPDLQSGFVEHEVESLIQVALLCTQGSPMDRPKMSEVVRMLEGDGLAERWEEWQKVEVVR
Method in brief: as §1

LOC_OS04G41100-cb001 = tested on: T2, LOC_OS04G41100-cb001
T2 sequence (whole entry): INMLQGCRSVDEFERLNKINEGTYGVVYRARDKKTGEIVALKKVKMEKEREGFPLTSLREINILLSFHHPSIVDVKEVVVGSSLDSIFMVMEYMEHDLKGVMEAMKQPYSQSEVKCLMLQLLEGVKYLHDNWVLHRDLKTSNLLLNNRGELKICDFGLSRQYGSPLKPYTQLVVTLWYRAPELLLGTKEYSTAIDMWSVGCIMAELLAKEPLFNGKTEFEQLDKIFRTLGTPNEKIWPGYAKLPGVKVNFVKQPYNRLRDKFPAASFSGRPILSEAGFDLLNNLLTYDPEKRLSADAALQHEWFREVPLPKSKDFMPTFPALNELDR
Method in brief: as §1

LOC_OS04G57630-cb004 = tested on: LOC_OS04G57630-cb004
Method in brief: as §1

LOC_OS05G07850-cb002 = tested on: LOC_OS05G07850-cb002
Method in brief: as §1

LOC_OS05G16824-cb004 = tested on: LOC_OS05G16824-cb004
Method in brief: as §1

LOC_OS05G28520-cb001 = tested on: LOC_OS05G28520-cb001
Method in brief: as §1

LOC_OS05G30820-cb001 = tested on: LOC_OS05G30820-cb001
Method in brief: as §1

LOC_OS05G43570-cb004 = tested on: LOC_OS05G43570-cb004
Method in brief: as §1

LOC_OS06G16330-cb003 = tested on: LOC_OS06G16330-cb003
Sequence of LOC_OS06G16330-cb003 (as listed by the source): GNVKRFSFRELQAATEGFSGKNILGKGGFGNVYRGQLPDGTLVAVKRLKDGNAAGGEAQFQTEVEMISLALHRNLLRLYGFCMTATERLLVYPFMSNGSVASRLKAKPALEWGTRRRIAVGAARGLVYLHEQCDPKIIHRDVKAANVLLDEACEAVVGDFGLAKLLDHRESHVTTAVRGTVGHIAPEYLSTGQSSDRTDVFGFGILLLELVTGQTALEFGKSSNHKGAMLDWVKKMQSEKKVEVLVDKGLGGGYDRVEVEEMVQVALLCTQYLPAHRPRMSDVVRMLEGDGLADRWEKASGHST
Method in brief: as §1

LOC_OS06G22820-cb001 = tested on: T3, LOC_OS06G22820-cb001
T3 sequence (whole entry): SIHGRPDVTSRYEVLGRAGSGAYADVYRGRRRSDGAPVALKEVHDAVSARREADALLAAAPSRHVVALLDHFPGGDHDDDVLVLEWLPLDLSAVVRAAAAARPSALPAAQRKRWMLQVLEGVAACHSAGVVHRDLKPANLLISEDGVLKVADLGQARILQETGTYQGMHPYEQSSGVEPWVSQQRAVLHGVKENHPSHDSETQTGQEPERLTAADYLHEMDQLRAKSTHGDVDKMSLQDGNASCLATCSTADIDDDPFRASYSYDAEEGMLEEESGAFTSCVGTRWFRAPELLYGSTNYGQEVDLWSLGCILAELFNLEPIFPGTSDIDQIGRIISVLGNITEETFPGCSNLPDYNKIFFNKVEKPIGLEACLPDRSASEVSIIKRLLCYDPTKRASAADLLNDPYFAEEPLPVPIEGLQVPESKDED
Method in brief: as §1

LOC_OS07G06570-cb004 = tested on: LOC_OS07G06570-cb004
Method in brief: as §1

LOC_OS07G07230-cb001 = tested on: LOC_OS07G07230-cb001
Method in brief: as §1

Structure (SMILES)	thermal shift delta Tm (LOC_OS02G45750-cb003)	thermal shift delta Tm (LOC_OS02G54510-cb004)	thermal shift delta Tm (LOC_OS03G04050-cb001)	thermal shift delta Tm (LOC_OS03G12390-cb001)	thermal shift delta Tm (LOC_OS03G27990-cb004)	thermal shift delta Tm (LOC_OS03G50450-cb001)	thermal shift delta Tm (LOC_OS03G50810-cb003)	thermal shift delta Tm (LOC_OS04G35114-cb001)	thermal shift delta Tm (LOC_OS04G38480-cb003)	thermal shift delta Tm (LOC_OS04G41100-cb001)	thermal shift delta Tm (LOC_OS04G57630-cb004)	thermal shift delta Tm (LOC_OS05G07850-cb002)	thermal shift delta Tm (LOC_OS05G16824-cb004)	thermal shift delta Tm (LOC_OS05G28520-cb001)	thermal shift delta Tm (LOC_OS05G30820-cb001)	thermal shift delta Tm (LOC_OS05G43570-cb004)	thermal shift delta Tm (LOC_OS06G16330-cb003)	thermal shift delta Tm (LOC_OS06G22820-cb001)	thermal shift delta Tm (LOC_OS07G06570-cb004)	thermal shift delta Tm (LOC_OS07G07230-cb001)
O=C(c1ccc(Nc2nccc(-c3cc4ccccc4s3)n2)cc1)N1CCC(N2CCCC2)CC1 [IKK-16 (IKK Inhibitor VII)]	6.42 °C	1.74 °C	0.22 °C	2.55 °C	4.05 °C	1.23 °C	5.04 °C	5.32 °C	3.88 °C	4.91 °C	5.63 °C	15.2 °C	7.99 °C	1.89 °C	0.77 °C	-0.31 °C	9.02 °C	0.14 °C	0.72 °C	0.03 °C
O=C(NC1CCNCC1)c1n[nH]cc1NC(=O)c1c(Cl)cccc1Cl	0.66 °C and 1.33 °C	0.11 °C and 0.36 °C	0.15 °C and 0.29 °C	0.1 °C and 0.19 °C	0.04 °C and 0.36 °C	0.11 °C and 0.36 °C	0.29 °C and 0.51 °C	0.48 °C and 0.71 °C	0.07 °C and 1.75 °C	7.15 °C and 7.57 °C	-0.08 °C and 0.55 °C	0.37 °C and 0.45 °C	-3.35 °C and -1.47 °C	0.1 °C and 0.64 °C	0.56 °C and 0.5 °C	0.07 °C and 0.69 °C	-0.07 °C and 0.05 °C	0.77 °C and 1.12 °C	0.44 °C and 0.91 °C	0.04 °C and 0.01 °C
Cc1ccccc1CN1C2=NCCN2C(=O)C2=C1CCN(Cc1ccccc1)C2 [TIC10 Analogue]	-0.1 °C	0.13 °C	0.49 °C	-0.16 °C	0.09 °C	0.31 °C	0.21 °C	0.79 °C	0.2 °C	0.45 °C	-0.16 °C	-0.89 °C	-2.52 °C	0.56 °C	0.36 °C	0.33 °C	-0.41 °C	0.74 °C	1.19 °C	0.09 °C
CN1CC(O)C2=C/C(=N/NC(N)=O)C(=O)C=C21 (stereo not given) [Carbazochrome]	0.38 °C	0.29 °C	0.65 °C	0.05 °C	0.64 °C	0.96 °C	0.41 °C	-0.02 °C	0.38 °C	0.2 °C	-0.07 °C	1.06 °C	-3.49 °C	-0.11 °C	0.11 °C	0.35 °C	0.27 °C	0.09 °C	0.68 °C	0.58 °C
CC(C)(CO)n1cc(C(=O)c2cncc(NC(=O)Cc3ccc(Cl)cn3)c2)c2cnc(N)nc21	1.08 °C	0.19 °C	0.46 °C	0.3 °C	0.39 °C	0.47 °C	0.51 °C	0.51 °C	1.37 °C	0.41 °C	0.34 °C	5.09 °C	-0.67 °C	0.14 °C	0.02 °C	0.18 °C	2.22 °C	0.45 °C	1.47 °C	0.34 °C
CCOc1cc2ncc(C#N)c(Nc3ccc(F)c(Cl)c3)c2cc1NC(=O)/C=C/CN(C)C [Pelitinib (EKB-569)]	4.93 °C	0.37 °C	0.32 °C	0.42 °C	3.2 °C	0.73 °C	1.15 °C	5.5 °C	0.56 °C	0.56 °C	0.32 °C	2.2 °C	-1.87 °C	-0.33 °C	0.56 °C	0.2 °C	2.16 °C	0.39 °C	0.65 °C	0.56 °C
